Only a selection was taken, and hits are over-represented in it overall.
KDM5B inhibitor: Primary screen for KDM5B Histone Demethylases FDH-coupled qHTS. Lysine-specific demethylase 5B (Homo sapiens), Q9UGL1. KDM5B demethylase, FDH-coupled NADH fluorescence (FDH is formaldehyde dehydrogenase). Potency, µM (doses to about 57.7 µM), usual class: inhibitors. hit rate 2.6% among 220,000; active means well fitted inhibition curve with a large enough effect; further: 0% is about no effect; nearly all actives have a fitted effect of over 70% in size
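Inhibition is measured as reduced NADH fluorescence generation from FDH coupling to formaldehyde release. Truncated KDM5BΔAP at 200 nM final acts on H3K4me3 peptide (12.5 µM in substrate mix) in pH 7.5 HEPES buffer with Tween-20, 30 min, room temperature.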
An asterisk follows results filed as active; i = inactive. Potency means the concentration at half of the fitted maximal effect.

SMILES | KDM5B inhibitor
CCOc1ccc(NC(=O)NCc2nc(-c3cccc(Cl)c3)oc2C)cc1 | i
CN(C)c1ccc(-c2nnc([C@H]3CCN(Cc4ccccn4)C3)o2)cc1 | 35µM*
Clc1ccc(-c2csc(NC3CCCC3)n2)c(Cl)c1 | i
O=C(Cc1ccccc1)N1CCc2c(nc(-c3ccccc3)[nH]c2=O)C1 | i
N#Cc1cccc(-c2cn3c(n2)N(C(=O)c2cccnc2)CCC3)c1 | 35µM*
Cc1cccc(/C=N/Nc2ccc([N+](=O)[O-])cc2)n1 | i
Oc1ccc(Cl)cc1C=NCc1ccc(C(F)(F)F)cc1 | i
O=C(NCc1cccnc1N1CCOCC1)c1cnn(-c2ccc(Cl)cc2)c1 | i
COc1ccccc1CN1C[C@@H](C(=O)O)C[C@H](C(=O)NCc2ccccn2)C1 | i
CC(C)N1C(=O)CO[C@H]2CCN(Cc3cccs3)CC[C@@H]21 | i
O=C(CC(c1ccccc1)c1ccccc1F)N1CCN(c2ccncc2)CC1 (configuration not stated) | i
CCN(CC1CCCO1)C(=O)C1CCN(c2nc(-c3ccccc3)nc3c2CCC3)CC1 (configuration not stated) | i
O=C(NC1CCS(=O)(=O)C1)c1cc2sccc2n1Cc1ccccc1Cl (configuration not stated) | i
COCCn1c(C(=O)NCc2cccnc2)nc2ccccc2c1=O | i
COc1ccc(OC)c(S(=O)(=O)N2CCn3c(nn(CC4CC4)c3=O)C2)c1 | i
CCOC(=O)C1(Cc2ccc(F)cc2)CCCN(C(=O)c2cc3nc(C)cc(C)n3n2)C1 (configuration not stated) | 32µM*
C[S+](=O)([O-])N1CCn2cc(C(=O)N3CCOCC3)nc2C1 | i
O=c1c2nc(-c3ccc(Cl)cc3)ccc2ncn1Cc1ccccn1 | 35µM*
COc1ccc(NC(=O)c2ccc3c(c2)NC(C)(CNc2ccccc2)CO3)cc1OC (configuration not stated) | 35µM*
COc1ccc2nc(CO[C@H]3CN(C4CCN(C(C)=O)CC4)C[C@H]3F)[nH]c2c1 | i
O=C(CCNc1c(-c2cccc(F)c2)nc2cnccn12)NCC1CCCO1 (configuration not stated) | 28µM*
CCCCN(CCCC)S(=O)(=O)c1[nH]ncc1C(=O)OCC | i
Cc1ccccc1CN1CCc2nc(C(=O)N3CCOCC3)oc2CC1 | i
COC(=O)c1ccc(CNC(=O)CCc2ncc(-c3ccccc3F)o2)cc1 | i
COc1ccc(-c2nc(C(C)C)nc3c2CCN(C(=O)Cc2ccc(F)cc2)CC3)cc1 | i
SMILES | KDM5B inhibitor
CC(C)C(=O)N1CCN(C(=O)c2cc(C(C)C)nc3ccccc23)CC1 | i
O=C(NC1CCCC1)c1ccc(CSc2nc3ccncc3n2Cc2ccc(F)cc2)cc1 | i
OCC1CN(c2ccncn2)CC12CCN(Cc1ccc(F)c(F)c1)CC2 (configuration not stated) | i
Cc1ccc(CNC(=O)N2CCN(CC(=O)Nc3cccc(C)c3C)CC2)cc1F | i
O=C(COc1cc(O)c2c(=O)cc(-c3ccccc3)oc2c1)N1CCCCC1 | i
CC(NC(=O)C(=O)Nc1ccccc1Cl)c1ccccc1 (configuration not stated) | i
COc1ccc(-c2ccc3nnc(CNC(=O)c4ccc(C)c(C)c4)n3n2)cc1 | 25µM*
Cc1ccc(NC(=O)Cn2nc(-c3cccs3)oc2=O)cc1C | i
CCCn1nc(C(=O)NCc2nnc3n2CCCCC3)c2ccccc2c1=O | i
O=C(Nc1ccc2c(c1)OCO2)C1CCCN(c2cn[nH]c(=O)c2)C1 (configuration not stated) | i
CCN(CC)C(=O)CSc1nn(CC)c2nc3c(c(=O)n12)C(C)(CC)Cc1ccccc1-3 (configuration not stated) | i
CCc1[nH]c2c(CNC(=O)C3(C)CCCCO3)cc(F)cc2c1C (configuration not stated) | 20µM*
COc1ccc(Br)cc1CN1CCCC(C(=O)N(C)Cc2ccccc2)C1 (configuration not stated) | i
CN(CC(=O)N(C)c1c(N)n(Cc2ccccc2)c(=O)[nH]c1=O)Cc1ccc(-c2ccccc2)cc1 | i
O=C(NCC1CC1)c1nc2c(o1)CCN(Cc1ccc(F)cc1F)CC2 | i
C=C(C)COc1cc(O)c2c(=O)cc(-c3ccccc3)oc2c1 | i
O=C(c1ccccn1)N1CCCCCC1CN1CCCC1 (configuration not stated) | i
COCC(=O)N1CCC2(CC1)SCC(=O)N2c1ccc(OC)cc1 | i
CCN(Cc1ccccc1)C(=S)Nc1ccccc1C | i
CCN1CCN(C(=O)c2ccc3[nH]c(C)c(C)c3c2)CC1 | i
Cn1ccc(NC(=O)C(C)(C)Oc2nn(CC3CC3)c3ccc(CN4CCCC4)cc23)n1 | 35µM*
CC(C)(N)C(=O)N1CCN(c2nc(-c3ccccc3)nc3c2CCC3)CC1 | i
Cc1cc(-n2cccc2C=O)ccc1Br | i
O=C(NCc1coc(-c2cccs2)n1)c1ccc(N2CCCC2)c([N+](=O)[O-])c1 | i
Cc1cccc(C)c1NC(=O)CN(CC(=O)Nc1c(C)cccc1C)Cc1nc2ccccc2o1 | i
SMILES | KDM5B inhibitor
O=C(NCc1ccccc1)c1ccccc1CSc1nc2ccccc2o1 | i
Cc1ccc(-c2nn(-c3cccc(F)c3)cc2CN(C)CCO)o1 | 25µM*
Cc1cc(C(=O)N[C@H]2CCOC[C@H]2C2CCOCC2)ccc1N1CCOCC1 | i
O=C1NCCCCCCN(C(=O)Nc2ccc3c(c2)OCCO3)[C@H]2CCCC[C@@H]12 | i
Cc1cc(NC(=O)c2cc(-c3ccncc3)nc3ccccc23)nn1C | i
CN1CCC2(Cc3ccccc3CN(C(=O)C3CCCC3)C2)C1 (configuration not stated) | i
O=C(NCc1ccc(F)cc1)c1cc(-c2ccc(Cl)cc2Cl)c2cccn2n1 | i
COc1ccc(CCNC(=O)C2CC(=O)N(c3n[nH]c4ccccc34)C2)cc1OC (configuration not stated) | i
CCCn1c(C)cc(C(=O)COC(=O)Cn2cnc3c2c(=O)n(C)c(=O)n3C)c1C | i
Cc1noc(C)c1CCC(=O)N[C@@H]1CN(c2ccncn2)C[C@H]1CN(C)C | i
Cn1cc(-c2cc(-c3ccncc3)c3cncn3c2)cn1 | 32µM*
O=C(c1ccsc1)N1CCCC2(C1)Nc1cccnc1NC2=NC1CCCC1 (configuration not stated) | 8.9µM*
CC(C)CNc1oc(COc2ccc3c(c2)OCO3)nc1C#N | i
O=C(NC1CCN(Cc2ccc(Cl)cc2)CC1)c1ccc2nc(Cl)ccc2c1 | i
CCn1c(CO)nnc1C1CC(NC(=O)CN2CCOCC2)C1 (configuration not stated) | i
O=S(=O)(c1cc(Cl)ccc1Cl)N1CCN(C/C=C/c2ccccc2)CC1 | i

Screens (PubChem)
